Reference: PubChem BioAssay (NCI)
Compounds without any hit were thinned out: in the full panel of roughly 79,000, 15% have a hit. Rule as the data show it: active = growth inhibition above about 70%; inactive = the rest.

What was measured:
[1] = NCI Yeast Anticancer Drug Screen. Data for the rad52 strain (AID 147);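 also: 0% = growth of vehicle-treated control cultures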; details: S. cerevisiae rad52 mutant growth inhibition, stronger effect = higher value
Summary of the method: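 Genetically altered yeast (DNA damage repair defect) treated with compound; inhibition calculated relative to vehicle.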

[2] = NCI Yeast Anticancer Drug Screen. Data for the wt1 strain (AID 149);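 also: 0% = growth of vehicle-treated wt1 cultures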; details: S. cerevisiae wt1 strain (SPY 50644) growth inhibition, stronger effect = higher value
Summary of the method: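 The wt1 strain was treated with compounds, and growth was compared with vehicle-treated cultures to give inhibition.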

[3] = NCI Yeast Anticancer Drug Screen. Data for the rad50EPP+ strain (AID 151);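 also: 0% = growth of vehicle-treated control cultures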; details: S. cerevisiae rad50 mutant strain, stronger effect = higher value
Summary of the method: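 Strain rad50EPP+; compound exposure; % growth inhibition vs vehicle.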

[4] = NCI Yeast Anticancer Drug Screen. Data for the mgt1 strain (AID 153); details: S. cerevisiae mgt1 mutant growth inhibition, stronger effect = higher value
Summary of the method: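 Read-out: yeast growth inhibition vs vehicle control. Strain mgt1, drawn from a panel altered in DNA damage repair or cell cycle control.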

[5] = NCI Yeast Anticancer Drug Screen. Data for the rad50 strain (AID 155);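 also: 0% = growth of vehicle-only cultures of the same strain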; details: S. cerevisiae rad50 strain growth inhibition, stronger effect = higher value
Summary of the method: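 Cells are treated with compound, grown, and their growth is then scored against vehicle-only cultures of the same repair-deficient yeast strain.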

[6] = NCI Yeast Anticancer Drug Screen. Data for the mec2-1 strain (AID 157); details: S. cerevisiae mec2-1 strain, stronger effect = higher value
Summary of the method: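 Cells of the genetically defined mec2-1 yeast strain are incubated with test compound. Inhibition of growth is calculated against vehicle-treated controls.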

[7] = NCI Yeast Anticancer Drug Screen. Data for the rad14 strain (AID 159);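 also: 0% = growth of vehicle-treated control cultures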; details: S. cerevisiae rad14 strain growth inhibition, stronger effect = higher value
Summary of the method: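 Readout: yeast growth inhibition, referenced to vehicle-only cultures. Strain bears a defined alteration in DNA damage repair.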

[8] = at 5.0 µM (retest, dose inferred, filed as 0.5)
[9] = at 50.0 µM (retest, dose inferred, filed as 5.0)

Measured: growth inhibition

COc1cc(O)c(O)c(C(C)(C)C)c1
inactive: [1]; at 1.2 µM -1% | [1]; at 3.7 µM 3% | [1]; at 11.0 µM 5% | [1]; at 33.0 µM 10% | [1]; at 100.0 µM 19% | [2]; at 1.2 µM -1% | [2]; at 3.7 µM -1% | [2]; at 11.0 µM 4% | [2]; at 33.0 µM 3% | [2]; at 100.0 µM 4% | [3]; at 1.2 µM 12% | [3]; at 3.7 µM 16% | [3]; at 11.0 µM 41% | [3]; at 33.0 µM 53% | [3]; at 100.0 µM 50% | [4]; at 1.2 µM -2% | [4]; at 3.7 µM -2% | [4]; at 11.0 µM 4% | [4]; at 33.0 µM 24% | [4]; at 100.0 µM 12% | [5]; at 1.2 µM 0% | [5]; at 3.7 µM -2% | [5]; [8] 10% | [5]; at 11.0 µM 3% | [5]; at 33.0 µM 6% | [5]; [9] 38% | [5]; at 50.0 µM 63.7% | [5]; at 100.0 µM 12% | [6]; at 1.2 µM -3% | [6]; at 3.7 µM -1% | [6]; [8] 4% | [6]; at 11.0 µM 0% | [6]; at 33.0 µM 5% | [6]; [9] 16% | [6]; at 50.0 µM 59.5% | [6]; at 100.0 µM 18% | [7]; at 1.2 µM -1% | [7]; at 3.7 µM -3% | [7]; at 11.0 µM 5% | [7]; at 33.0 µM 10% | [7]; at 100.0 µM 19%
